Screening results as filed in PubChem BioAssay.
Rows were chosen to be rich in hits. Some 4.7% of all compounds tested hit in one or more screens of this group.
PfHsp90 set2: growth inhibition of yeast expressing Plasmodium Hsp90. S. cerevisiae expressing PfHsp90, BacTiter-Glo ATP, 48 h; yeast lacking PDR1 and PDR3 efflux regulators. actives 0.32% (n = 310,000). inhibition, % at 9.4 µM;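 active = every replicate shows inhibition above about 80%, whatever the replicate mean, limit read from the data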;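 note: 0% = DMSO neutral controls and 100% = 20 µM radicicol positive controls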
tim10-1 inh: tim10-1 yeast growth inhibition | actives 2.2% (n = 330,000) | inhibition, % at 20 µM | S. cerevisiae tim10-1 ts strain growth, BacTiter-Glo, 24 h;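 active = inhibition of at least 40%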;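 note: mutant grown at 25 °C; 0% = DMSO wells with yeast and 100% = wells holding no yeast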
tim23-1 inh: inhibits growth of tim23-1 mutant yeast. AID 463212. actives 1.3% (n = 330,000). S. cerevisiae tim23-1 growth, BacTiter-Glo luminescence, 24 h. inhibition, % at 20 µM;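 active = growth inhibition of the mutant yeast at or above 50%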;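 note: temperature-sensitive mutant grown at 25 °C; plate controls were DMSO-treated mutant yeast for no effect and medium wells lacking yeast for full effect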
TIM10 inh: growth inhibitors of TIM10 yeast strain | inhibition, % at 10 µM | actives 1.4% (n = 330,000) | S. cerevisiae TIM10 strain growth, BacTiter-Glo luminescence, 24 h;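 active = inhibition of 40% or more at the single tested concentration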;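 note: wild-type TIM10 isogenic control strain grown at permissive 25 °C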
ATG4B inh: blocks human ATG4B protease cleavage of LC3 substrate. Q9Y4P1. ATG4B cleavage of LC3-PLA2, NBD-HPC fluorescence, 1 h. inhibition, % at 8.33 µM. actives 0.51% (n = 340,000). AID 504462; in the data active = inhibition above about 40%
Target sequence (Q9Y4P1 whole entry, looked up): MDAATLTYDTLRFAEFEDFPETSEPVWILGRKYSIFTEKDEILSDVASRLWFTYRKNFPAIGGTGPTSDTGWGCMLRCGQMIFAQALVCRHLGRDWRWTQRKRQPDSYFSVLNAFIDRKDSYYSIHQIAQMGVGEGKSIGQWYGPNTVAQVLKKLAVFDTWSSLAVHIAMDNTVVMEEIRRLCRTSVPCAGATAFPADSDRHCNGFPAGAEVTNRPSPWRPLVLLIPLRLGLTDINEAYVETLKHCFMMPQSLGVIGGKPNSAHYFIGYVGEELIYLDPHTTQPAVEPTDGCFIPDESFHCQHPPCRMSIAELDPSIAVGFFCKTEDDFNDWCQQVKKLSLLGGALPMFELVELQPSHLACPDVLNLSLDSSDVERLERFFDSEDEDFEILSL
SKKanGAS inh: SKKanGAS growth inhibition; S. pyogenes SKKanGAS, kanamycin growth, BacTiter-Glo, 6 h; inhibition, % at 7.5 µM; actives 1.3% (n = 300,000); AID 1662;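 active = mean replicate score, as percent of positive control median, at least 50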;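 note: strain carries kanamycin resistance gene driven by streptokinase promoter and grows in 40 µg/ml kanamycin; loss of luminescence reflects streptokinase promoter inhibition or plain growth inhibition; 0% = median of DMSO wells and 100% = positive control at its reference dose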
tim10-1 confirm: confirmation of tim10-1 mutant yeast growth inhibitors | actives 56% (n = 7,400) | S. cerevisiae tim10-1 ts strain growth, BacTiter-Glo, 24 h | shares compounds with tim10-1 inh | AID 463213 | inhibition, % at 20 µM;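 active = inhibition of yeast growth at or above a set limit in either of two repeat tests at 20 µM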;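 note: tim10-1 mutant grown at permissive 25 °C to find synthetic lethal compounds; 0% = DMSO yeast wells and 100% = medium wells without yeast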
Numbers without * were called inactive; x = no result given; ! = a repeat was not active.

SMILES | PfHsp90 set2 | tim10-1 inh | tim23-1 inh | TIM10 inh | ATG4B inh | SKKanGAS inh | tim10-1 confirm
O=C(c1ccc(Cl)nc1)N1CCc2ccccc2C1 | -14 | 10 | -12 | -2 | -4 | 2 | x
Cc1cc2nc(-c3ccc4c(c3)CCC4)ccn2n1 | -15 | 41* | 19 | -23 | 0 | 7 | 20
CCOc1ccccc1NC(=S)NCCc1ccccc1 | 31 | 42* | 7 | 27 | 6 | 5 | 18
O=C(CNC(=O)c1ccccc1)Sc1ccccc1 | 3 | x | x | x | 2 | x | x
CN(C)c1ccnc(Oc2ccc(Cl)cc2)c1C#N | 29 | 20 | 19 | 3 | 14 | 0 | x
COc1cccc(-c2nc(C#N)c(N3CCN(C(=O)c4ccco4)CC3)o2)c1 | 4 | 23 | 33 | 3 | -7 | -1 | x
CC(=O)c1ccc(N2CCC(c3cc(-c4ccc(Cl)cc4Cl)n[nH]3)CC2)c([N+](=O)[O-])c1 | x | 44* | 16 | 36 | -13 | 80* | 22
CCc1cccc(C)c1NC(=O)c1cc(-c2ccncc2)nc2ccccc12 | 1 | 42* | 27 | 16 | -8 | x | 23
CCCC(=O)C1=C(O)C(C(=O)OC)C(C)(C)CC1=Nc1ccc(Br)cc1 (stereo not given) | 8 | 22 | 29 | 22 | -4 | 3 | x
CCCN1C(=O)/C(=N\OCC(=O)Nc2ccc(C(C)C)cc2)c2ccccc21 | 3 | 48* | 39 | 14 | -13 | -6 | 38*
Cn1c(-c2ccc3nc(N)sc3c2)nc2cc(N)ccc21 | -1 | 12 | 2 | 7 | -13 | 9 | x
Cc1ccc(Nc2nnc(C3C(=O)N(C)C4(C)CC3c3cc(Br)ccc3O4)s2)cc1 (stereo not given) | -16 | 45* | 18 | 22 | 1 | 36 | 6
CCC(C)(C)n1nnnc1C(c1ccc(C)cc1)N1CCC(C)CC1 (stereo not given) | -12 | 41* | 45 | 38 | -2 | 10 | 36*
Cc1cccc(/C(N)=N/OC(=O)Cc2cccs2)c1 | 18 | 19 | 22 | 4 | 11 | 15 | x
Cc1cc(C)n2c(SCc3ccccc3Cl)nnc2n1 | -9 | 43* | 31 | -2 | -2 | 22 | 17
CN(C)c1ccc(C2CNC(c3ccc(Cl)c([N+](=O)[O-])c3)c3[nH]c4ccccc4c32)cc1 (stereo not given) | 8 | 28 | 37 | 36 | 6 | 15 | x
COC(=O)c1ccc(NC(=O)CNC(=O)c2sc3ccccc3c2Cl)cc1 | 7 | 6 | -1 | -1 | -15 | x | x
COc1ccc(C(=O)O/N=C(\N)c2ccc(Cl)cc2)cc1 | -12 | 44* | 38 | 31 | -7 | -7 | 46*
COc1cccc(N2CCN(C3CC(=O)N(c4ccc(F)c(Cl)c4)C3=O)CC2)c1 (stereo not given) | -5 | 41* | 47 | 28 | -12 | 7 | 26
CN(C)c1ccc(C(=O)Nc2nc3c(s2)CCCC3)cc1 | 5 | 6 | 35 | 14 | -5 | 10 | x
O=C(CCC(=O)N1CCN(c2ccc(Cl)c(Cl)c2)CC1)c1ccccc1 | 3 | 42* | 23 | 10 | 9 | 2 | 15
C=CCOc1c(Br)cc(CNn2c(C)n[nH]c2=S)cc1OCC | 12 | 17 | 17 | 7 | -1 | -3 | x
CCN(CC)S(=O)(=O)c1ccc2oc(C(=O)NCc3ccc(F)cc3)c(C)c2c1 | 6 | 44* | 32 | 32 | -6 | x | 39*
COc1nc(-c2ccc(Cl)cc2Cl)nc2ccccc12 | 4 | 6 | 16 | -13 | 6 | 11 | x
O=C(CCCn1c(=S)[nH]c2ccsc2c1=O)NC1CCCCC1 | -36 | 5 | 4 | -1 | -1 | -6 | x
SMILES | PfHsp90 set2 | tim10-1 inh | tim23-1 inh | TIM10 inh | ATG4B inh | SKKanGAS inh | tim10-1 confirm
CCOc1cc(CNc2cccc3ccccc23)cc(Br)c1OCC(=O)NC(C)(C)C | 10 | 6 | 7 | -9 | -9 | 5 | x
Cc1ccc(NC(=S)N(CCN2CCOCC2)Cc2ccccc2F)cc1 | -14 | 25 | 21 | 5 | -3 | -5 | x
NC(=S)N/N=C1\c2ccccc2-c2c(C(=O)O)cccc21 | 2 | -10 | 19 | 14 | 2 | 2 | x
C/C(=N\OC(=O)c1c(-c2ccccc2Cl)noc1C)c1ccncc1 | x | 9 | -6 | 16 | -6 | -3 | x
CCC1CCCCN1S(=O)(=O)c1ccc(C(=O)Nc2nnc(-c3cccs3)o2)cc1 (stereo not given) | -27 | 45* | 21 | 18 | -5 | x | 27
CCC(C)c1ccc(NC(=S)Nc2ccc(OC)cc2C)cc1 (stereo not given) | 22 | 45* | 45 | 32 | 1 | -13 | 36*
CCCCC/C=N/NC(=O)c1[nH]c2ccc([N+](=O)[O-])cc2c1C | -6 | 32 | 40 | 12 | -7 | 3 | x
Cc1ccc(NC(=O)C(C)N2C(=O)C3C4CC(C(Br)C4Br)C3C2=O)cc1 (stereo not given) | x | 48* | 19 | 24 | -8 | 5 | 32*
CC1(C)OC2OC(COC(=O)c3ccc([N+](=O)[O-])cc3)C3OC(C)(C)OC3C2O1 (stereo not given) | -2 | 2 | 23 | 4 | 4 | 8 | x
CC(=O)N(\C=C/C=C/C=C1\Sc2ccccc2C1=O)c1ccccc1 | -3 | 41* | 29 | 33 | 17 | 9 | 46*
C=CCNC(=S)N/N=C(\C)c1ccc(OC)cc1 | -7 | 41* | 7 | 20 | -12 | -4 | 14
CC(=O)SC1CC(=O)N(c2ccc(C(C)(C)C)cc2)C1=O (stereo not given) | -1 | 55* | 43 | 36 | 4 | 4 | 53*
CCOc1ccc(/C=C/C(O)=C2/C(=O)NC3(C)CC2c2ccccc2O3)cc1OC (stereo not given) | -1 | 8 | 10 | 9 | -6 | -2 | x
Cc1ccc(/C=C2/NC(=O)N(c3ccccc3)C2=O)o1 | 18 | 7 | 14 | -5 | -5 | 5 | x
Cc1cc([N+](=O)[O-])ccc1NCc1ccccc1[N+](=O)[O-] | 9 | 20 | 20 | 9 | 1 | 4 | x
N#CC1=C(SCC(=O)c2ccccc2)NC2=C(C(=O)CCC2)C1c1ccco1 (stereo not given) | 0 | 49* | -26 | 21 | -4 | 14 | 17
CN1C[C@@H]2C(c3ccccc3)C3(c4ccc(C#N)cc4)CC2(C3)[C@H]1c1ccccc1 (stereo not given in full) | 13 | 18 | 16 | 14 | -3 | -4 | x
Cc1nc2cc(NC(=O)Nc3cccc([N+](=O)[O-])c3)ccc2n1C | -6 | -12 | -7 | 0 | -6 | 2 | x
COC(=O)Sc1nc(N2CCOCC2)c2c(c1C#N)CC(C)(C)OC2 | 10 | 45* | 6 | 39 | -1 | 5 | 31*
COc1cc(OC)cc(C(=O)NCCOC23CC4CC(CC(C4)C2)C3)c1 | 4 | 45* | 24 | 4 | -37 | -4 | 30
